Measured values from ChEMBL document CHEMBL3988442, “University of Dundee, Small-Polar-MMV Screening Library” (2021).

Legend:
[1] = biological target: T1, Aspartate--tRNA(Asp/Asn) ligase (Mycobacterium tuberculosis (strain ATCC 25618 / H37Rv)) (UniProt P9WFW3); assay: Assay for Asp RNA synthetase-1 from Mycobacterium tuberculosis; format: functional; set-up: scale not given: direction of the effect not stated beside the values; details: 30 µM; further: in the data most compounds retested in dose-response had high values
T1 sequence (whole entry): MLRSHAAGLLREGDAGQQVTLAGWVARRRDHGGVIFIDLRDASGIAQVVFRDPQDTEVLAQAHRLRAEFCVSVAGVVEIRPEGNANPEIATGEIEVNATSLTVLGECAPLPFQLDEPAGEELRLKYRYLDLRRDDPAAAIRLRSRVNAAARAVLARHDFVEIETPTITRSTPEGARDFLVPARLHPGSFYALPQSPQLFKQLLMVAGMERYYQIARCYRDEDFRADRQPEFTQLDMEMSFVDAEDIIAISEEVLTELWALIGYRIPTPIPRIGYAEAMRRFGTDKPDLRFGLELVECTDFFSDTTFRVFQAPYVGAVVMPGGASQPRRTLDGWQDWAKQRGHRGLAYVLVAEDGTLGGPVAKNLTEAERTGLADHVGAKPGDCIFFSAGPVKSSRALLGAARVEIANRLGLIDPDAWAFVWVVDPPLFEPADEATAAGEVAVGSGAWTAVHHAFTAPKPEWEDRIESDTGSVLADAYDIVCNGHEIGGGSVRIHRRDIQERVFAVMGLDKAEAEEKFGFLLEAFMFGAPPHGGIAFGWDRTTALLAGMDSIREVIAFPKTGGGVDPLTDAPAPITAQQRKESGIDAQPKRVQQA

[2] = biological target: Shiga toxin 2 (Escherichia coli O157:H7) (UniProt P09385+P09386); assay: E. coli 0.157:H7 Shiga Toxin SOP - stx2 screening assay; format: functional; set-up: scale not given: direction of the effect not stated beside the values; details: 30 µM

Structure (SMILES) | Percent Effect [1] | Percent Effect [2]
O=C(C1CCOCC1)N1CC[C@H]2C[C@@H](c3ccncn3)O[C@@H]2C1 | 1.69% | -27.6%
Cc1nccn1-c1cccc(C2CCCN2S(=O)(=O)c2cn(C)cn2)n1 (centres undefined) | 12.1% | 45.9%
Cc1noc2ncc(C(=O)N(CC3CCOC3)C3CC3)cc12 (centres undefined) | 2.12% | 24.4%
COCC(c1cccc(C(F)(F)F)c1)N(C)C(=O)c1ccncc1 (centres undefined) | -1.77% | -15.3%
CSCC[C@H](NC(=O)Cn1ccc2c(Cl)cccc21)C(=O)O | -3.22% | -22%
O=C(NCc1ccccc1F)N1CCC(C2OCCO2)CC1 | -2.61% | -12.8%
CCc1nc(C2CCCN2C(=O)C2=COCC2)no1 (centres undefined) | -0.485% | -3.44%
Cc1ccc(Nc2nccc(C3CN(CC(N)=O)C3)n2)nc1 | -1.29% | -33.3%
CCCN(Cc1ccccc1)Cn1nc(C)c2c(C)onc2c1=O | 9.28% | 6.54%
CC[C@@]1(O)CCN(C(=O)c2ccsc2)C[C@H]1O | -4.99% | -16.9%
CCN(Cc1ccco1)C(=O)NCc1nnc2n1CCC2 | 0.859% | -4.02%
COCCC1(CO)CCCN(Cc2ccc(F)c(C)c2)C1 (centres undefined) | 6.95% | 15.6%
O=C(C1CC1)N1CC[C@H](O)[C@@H]1Cc1ccccc1 | -2% | 1.84%
COCc1cccc(NC(C)C(=O)N(C)Cc2ccccc2)c1 (centres undefined) | -0.212% | -8.1%
O=C(c1ccco1)N1C[C@@H]2OCCN(CCN3CCCC3)[C@@H]2C1 | 7.66% | -2.25%
CCc1nc(CN2CCCN(c3ncnc4ccccc34)CC2)no1 | 13.7% | -69.3%
Cc1nnc(NC(=O)CN2CCCC(Cn3cncn3)C2)s1 (centres undefined) | 2.66% | -3.39%
CC(O)CN1CCN(C(=O)c2cccc(CC#N)c2)CC1 (centres undefined) | 2.73% | -54.8%
Cc1cnn(CC2CCCN2C(=O)c2cc3ccccc3[nH]c2=O)c1 (centres undefined) | -1.15% | 22.9%
Cc1ccc(N2CCCN(C(=O)C(C(C)C)n3cncn3)CC2)nn1 (centres undefined) | -4.34% | -13.6%
CN(C)CC(=O)N1CCC2(CC(=O)N(c3cccc(C#N)c3)C2)C1 (centres undefined) | 7.58% | 1.05%
Cc1ccc(NC(=O)Cn2cc(I)cn2)cc1 | 1.25% | -45.6%
O=C([C@@H]1COC[C@H]2CN(C3CCOCC3)C[C@H]21)N1CCCCO1 | 6.99% | -23.5%
CC(C)NC(=O)N1CCC2(C1)CN(c1ccsc1)C(=O)CN2C (centres undefined) | 11.4% | -17.6%

Structure (SMILES) | Percent Effect [1] | Percent Effect [2]
Cc1cnc2n(c1=O)CC(C(=O)Nc1ccccc1Cl)CS2 (centres undefined) | -5.41% | -4.63%
Cn1cnnc1C1CCCN(C(=O)NCCc2ccccc2F)C1 (centres undefined) | -6.03% | 15.6%
O=C(NC[C@]12COC[C@H]1CN(Cc1nccs1)C2)c1ccccc1 | -2.56% | -14.5%
Cc1nnc(NCc2ccccc2Cl)c(C#N)c1C | 16.3% | 10.3%
Cc1oc(C)c(C(=O)N2CCCN(Cc3cscn3)CC2)c1C | -1.41% | 26.2%
CCCNC(=O)CN1CCC(C(=O)Nc2cnn(CC)c2)CC1 | 0.927% | 20.3%
Cc1cnn(CCNCc2ccccc2C#N)c1 | -1.14% | 12.5%
CCOc1cc(C)nc(N2CCN(Cc3nccn3C)CC2)n1 | -4.49% | 5.04%
CCCSCC(=O)NS(=O)(=O)c1ccc2c(c1)OCCO2 | -3.99% | 19.7%
COCCn1ccc(NC(=O)Nc2ccc(C(N)=O)c(F)c2)n1 | 2.25% | -3.67%
COCCn1nc(C(=O)N(C)Cc2cnn(C)c2)ccc1=O | -3.74% | 9.25%
Cc1nc(N2CCCC2)nc2c1CN(C(C)C)CC2 | 1.86% | -13.3%
Cc1n[nH]c(C)c1C1CCCN1C(=O)NCC(=O)NC(C)(C)C (centres undefined) | 1.47% | -24.4%
Cc1ccc(SCC(=O)NS(=O)(=O)c2ccc3c(c2)OCCO3)cc1 | 3.3% | 21.2%
CCNc1cc2c(nn1)CCN(C(=O)Cc1c(C)noc1C)C2 | 0.225% | 16%
COCCO[C@@H]1C[C@H]2CN(C(=O)c3cnccn3)CCN2C1 | 6.43% | -13%
NC(=O)Cc1ccc(NC(=O)C2CCOCC2)cc1 | 1.11% | 20.8%
COc1cccc(COCC(=O)N2CCCC(N3CCCC3)CC2)c1 (centres undefined) | -5.12% | 12.6%
CCCc1cc(C(=O)N2CCCC(n3ccnc3C)C2)[nH]n1 (centres undefined) | -3% | -5.55%
CC(=O)N1CCN(Cc2csc(-c3cnn(C)c3)n2)CC1 | -1.03% | -1.47%
Nc1cc(CCC2CN(Cc3ccc(C(=O)O)cc3)CCO2)ccn1 (centres undefined) | 2.72% | 55.2%
COc1ccc(-c2noc(CN3CCc4cncnc4C3)n2)cc1 | -0.389% | -15%
CC(O)CN1CCN(C(=O)CN(C)c2cnccn2)CC1 (centres undefined) | 4% | -8.23%
